Measured values reported in publication PMC7862700, “An all-to-all approach to the identification of sequence-specific readers for epigenetic DNA modifications on cytosine”.

Legend:
Assay in all cases: DAPPL (digital affinity profiling via proximity ligation, sequencing); 10 mM Tris-HCl pH 7.5, 50 mM NaCl, 1 mM DTT, 4% glycerol, room temperature, 30 min; GST-TFs on glutathione beads, 16-mer random dsDNA library, 0.1% formaldehyde crosslink after washing; high values mean tight binding
FLI1 = biological target: T1, FLI1 (Homo sapiens, UniProt Q01543 1-452); conditions: protein: recombinant; tags: N-terminal GST; dsDNA, one strand shown
T1 sequence: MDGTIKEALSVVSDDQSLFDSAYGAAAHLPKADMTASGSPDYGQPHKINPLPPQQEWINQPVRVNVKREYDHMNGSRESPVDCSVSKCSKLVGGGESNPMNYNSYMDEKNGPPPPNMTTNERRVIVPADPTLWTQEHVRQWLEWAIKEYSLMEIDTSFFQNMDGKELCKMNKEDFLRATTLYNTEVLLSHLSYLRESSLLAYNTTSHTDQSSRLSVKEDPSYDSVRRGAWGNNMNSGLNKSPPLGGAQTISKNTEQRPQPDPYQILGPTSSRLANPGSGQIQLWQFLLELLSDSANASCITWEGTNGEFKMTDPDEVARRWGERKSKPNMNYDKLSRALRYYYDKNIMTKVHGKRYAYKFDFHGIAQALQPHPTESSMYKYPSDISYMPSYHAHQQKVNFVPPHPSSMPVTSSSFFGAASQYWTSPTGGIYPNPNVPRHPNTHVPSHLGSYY
How it was run: (§1)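 GST fusions of human transcription factors were expressed in yeast and captured with glutathione beads. Once given DNA barcodes and pooled alongside a tag-only sample, they were incubated for 30 min at room temperature with 200 nmole of a random double-stranded 16-mer DNA library in Tris/NaCl/DTT/glycerol buffer, then washed, crosslinked (0.1% formaldehyde), proximity-ligated, PCR-amplified and sequenced on an Illumina NextSeq500. The binding signal of each hexamer is its read frequency for a factor divided by its frequency for the tag-only sample.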

ELK1 = biological target: T2, ELK1 (Homo sapiens, UniProt P19419 1-428); conditions: protein: recombinant; tags: N-terminal GST; dsDNA, one strand shown
T2 sequence: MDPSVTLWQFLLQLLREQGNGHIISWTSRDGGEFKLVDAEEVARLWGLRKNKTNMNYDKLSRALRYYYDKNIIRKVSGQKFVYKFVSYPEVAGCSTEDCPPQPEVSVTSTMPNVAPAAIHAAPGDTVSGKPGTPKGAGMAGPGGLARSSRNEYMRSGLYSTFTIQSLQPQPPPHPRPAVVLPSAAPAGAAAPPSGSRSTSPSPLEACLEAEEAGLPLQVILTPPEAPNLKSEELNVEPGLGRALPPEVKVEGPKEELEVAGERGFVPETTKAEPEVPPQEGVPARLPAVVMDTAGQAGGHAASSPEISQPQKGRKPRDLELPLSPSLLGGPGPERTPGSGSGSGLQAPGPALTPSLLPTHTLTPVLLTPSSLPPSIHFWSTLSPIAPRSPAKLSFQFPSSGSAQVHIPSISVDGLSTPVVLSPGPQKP
How it was run: as §1

GABPA = biological target: T3, GABPA (Homo sapiens, UniProt Q06546 1-454); conditions: protein: recombinant; tags: N-terminal GST; dsDNA, one strand shown
T3 sequence: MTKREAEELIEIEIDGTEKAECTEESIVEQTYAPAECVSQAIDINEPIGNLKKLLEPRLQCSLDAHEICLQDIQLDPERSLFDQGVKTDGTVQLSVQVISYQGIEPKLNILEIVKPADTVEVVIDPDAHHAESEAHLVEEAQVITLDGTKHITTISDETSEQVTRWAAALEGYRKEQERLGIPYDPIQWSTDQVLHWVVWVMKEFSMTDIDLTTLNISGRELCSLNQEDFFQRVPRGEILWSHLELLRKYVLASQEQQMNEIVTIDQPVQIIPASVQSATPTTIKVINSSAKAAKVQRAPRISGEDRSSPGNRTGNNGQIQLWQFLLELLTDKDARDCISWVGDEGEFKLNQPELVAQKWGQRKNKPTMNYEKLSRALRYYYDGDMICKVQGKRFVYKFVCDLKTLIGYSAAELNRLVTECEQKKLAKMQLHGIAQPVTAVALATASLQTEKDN
How it was run: as §1

ERG = biological target: T4, ERG (Homo sapiens, UniProt P11308 1-479); conditions: protein: recombinant; tags: N-terminal GST; dsDNA, one strand shown
T4 sequence: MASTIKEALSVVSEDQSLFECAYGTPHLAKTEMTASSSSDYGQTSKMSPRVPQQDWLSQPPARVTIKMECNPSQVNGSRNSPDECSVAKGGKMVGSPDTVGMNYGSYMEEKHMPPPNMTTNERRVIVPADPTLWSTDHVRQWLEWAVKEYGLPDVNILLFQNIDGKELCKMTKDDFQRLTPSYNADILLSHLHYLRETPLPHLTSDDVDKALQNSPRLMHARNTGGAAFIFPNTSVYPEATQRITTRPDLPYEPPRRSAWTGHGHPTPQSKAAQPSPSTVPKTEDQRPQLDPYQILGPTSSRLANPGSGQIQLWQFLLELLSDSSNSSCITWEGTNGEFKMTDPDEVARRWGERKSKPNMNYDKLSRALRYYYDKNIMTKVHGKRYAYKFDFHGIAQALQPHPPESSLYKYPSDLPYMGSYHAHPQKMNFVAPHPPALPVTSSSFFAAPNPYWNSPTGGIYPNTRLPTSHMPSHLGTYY
How it was run: as §1

ELF1 = ELF1 (Homo sapiens, UniProt P32519 1-619); conditions: protein: recombinant; tags: N-terminal GST; dsDNA, one strand shown
Sequence of ELF1 (P32519 whole entry): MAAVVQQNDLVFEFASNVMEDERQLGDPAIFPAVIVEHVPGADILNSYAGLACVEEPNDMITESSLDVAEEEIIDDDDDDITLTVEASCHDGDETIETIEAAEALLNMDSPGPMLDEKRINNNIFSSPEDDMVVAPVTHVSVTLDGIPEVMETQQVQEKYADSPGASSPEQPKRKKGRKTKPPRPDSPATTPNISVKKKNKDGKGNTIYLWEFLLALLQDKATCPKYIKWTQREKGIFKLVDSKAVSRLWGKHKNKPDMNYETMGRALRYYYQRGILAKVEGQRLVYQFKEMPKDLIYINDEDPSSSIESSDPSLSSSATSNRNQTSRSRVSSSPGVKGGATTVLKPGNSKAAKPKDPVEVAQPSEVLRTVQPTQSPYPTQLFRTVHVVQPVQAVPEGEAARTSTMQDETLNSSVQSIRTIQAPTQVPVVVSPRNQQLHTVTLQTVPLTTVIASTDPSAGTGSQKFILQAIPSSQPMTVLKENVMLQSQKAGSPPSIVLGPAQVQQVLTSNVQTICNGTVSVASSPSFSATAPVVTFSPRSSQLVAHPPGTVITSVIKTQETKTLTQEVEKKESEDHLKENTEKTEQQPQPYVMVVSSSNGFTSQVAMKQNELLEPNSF
How it was run: as §1

EHF = biological target: T5, EHF (Homo sapiens, UniProt Q9NZC4 1-300); conditions: protein: recombinant; tags: N-terminal GST; dsDNA, one strand shown
T5 sequence: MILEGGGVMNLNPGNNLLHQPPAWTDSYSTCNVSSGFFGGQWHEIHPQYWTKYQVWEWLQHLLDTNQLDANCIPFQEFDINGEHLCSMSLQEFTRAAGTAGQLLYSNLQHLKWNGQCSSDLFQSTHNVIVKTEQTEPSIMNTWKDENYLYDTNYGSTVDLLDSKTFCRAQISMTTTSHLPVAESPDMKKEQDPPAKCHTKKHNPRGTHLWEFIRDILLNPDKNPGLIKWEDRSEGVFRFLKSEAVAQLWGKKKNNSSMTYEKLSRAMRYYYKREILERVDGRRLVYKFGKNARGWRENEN
How it was run: as §1

SPI1 = SPI1 (Homo sapiens, UniProt P17947 1-270); conditions: protein: recombinant; tags: N-terminal GST; dsDNA, one strand shown
How it was run: as §1

SPIB = SPIB (Homo sapiens, UniProt Q01892 1-262); conditions: protein: recombinant; tags: N-terminal GST; dsDNA, one strand shown
Sequence of SPIB (Q01892 whole entry): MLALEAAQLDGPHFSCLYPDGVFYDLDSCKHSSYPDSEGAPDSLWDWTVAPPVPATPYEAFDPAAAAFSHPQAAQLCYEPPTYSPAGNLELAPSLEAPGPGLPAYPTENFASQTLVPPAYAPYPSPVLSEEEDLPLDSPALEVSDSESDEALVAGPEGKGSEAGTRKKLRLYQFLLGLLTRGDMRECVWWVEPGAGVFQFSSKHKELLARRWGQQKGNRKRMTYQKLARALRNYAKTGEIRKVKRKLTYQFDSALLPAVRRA
How it was run: as §1

ELK3 = biological target: T6, ELK3 (Homo sapiens, UniProt P41970 1-407); conditions: protein: recombinant; tags: N-terminal GST; dsDNA, one strand shown
T6 sequence: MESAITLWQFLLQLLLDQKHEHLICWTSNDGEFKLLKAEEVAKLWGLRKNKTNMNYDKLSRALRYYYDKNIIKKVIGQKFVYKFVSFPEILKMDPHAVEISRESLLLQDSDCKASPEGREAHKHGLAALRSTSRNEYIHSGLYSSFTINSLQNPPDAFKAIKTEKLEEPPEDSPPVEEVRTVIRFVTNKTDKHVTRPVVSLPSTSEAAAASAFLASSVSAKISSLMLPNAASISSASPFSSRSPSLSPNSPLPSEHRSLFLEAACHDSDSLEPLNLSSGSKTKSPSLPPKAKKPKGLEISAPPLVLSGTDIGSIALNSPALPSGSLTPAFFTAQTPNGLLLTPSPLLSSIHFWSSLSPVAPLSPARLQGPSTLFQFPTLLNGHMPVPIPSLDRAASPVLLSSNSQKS
How it was run: as §1

FEV = biological target: T7, FEV (Homo sapiens, UniProt Q99581 1-238); conditions: protein: recombinant; tags: N-terminal GST; dsDNA, one strand shown
T7 sequence: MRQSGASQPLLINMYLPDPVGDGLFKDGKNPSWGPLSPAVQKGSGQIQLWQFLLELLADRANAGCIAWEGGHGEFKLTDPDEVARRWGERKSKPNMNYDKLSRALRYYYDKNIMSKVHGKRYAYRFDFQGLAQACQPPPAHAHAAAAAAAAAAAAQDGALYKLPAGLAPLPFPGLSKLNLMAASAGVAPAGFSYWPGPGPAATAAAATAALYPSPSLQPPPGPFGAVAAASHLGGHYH
How it was run: as §1

ETV5 = ETV5 (Homo sapiens, UniProt P41161 1-510); conditions: protein: recombinant; tags: N-terminal GST; dsDNA, one strand shown
Sequence of ETV5 (P41161 whole entry): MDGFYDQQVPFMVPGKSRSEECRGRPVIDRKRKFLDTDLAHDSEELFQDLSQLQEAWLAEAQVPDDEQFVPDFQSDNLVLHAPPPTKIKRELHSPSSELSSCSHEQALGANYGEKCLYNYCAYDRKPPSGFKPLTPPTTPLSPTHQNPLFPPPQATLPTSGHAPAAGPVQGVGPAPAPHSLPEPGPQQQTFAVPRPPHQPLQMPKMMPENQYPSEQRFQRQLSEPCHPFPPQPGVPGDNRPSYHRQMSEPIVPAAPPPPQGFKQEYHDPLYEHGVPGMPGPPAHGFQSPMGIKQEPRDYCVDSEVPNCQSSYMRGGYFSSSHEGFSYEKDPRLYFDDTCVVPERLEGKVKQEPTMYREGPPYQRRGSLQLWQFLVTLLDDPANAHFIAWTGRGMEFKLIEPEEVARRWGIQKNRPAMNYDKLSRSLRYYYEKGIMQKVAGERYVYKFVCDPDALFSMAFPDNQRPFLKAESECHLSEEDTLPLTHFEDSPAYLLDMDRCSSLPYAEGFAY
How it was run: as §1

HSF1 = HSF1 (Homo sapiens, UniProt Q00613 1-529); conditions: protein: recombinant; tags: N-terminal GST; chain copies: 3; dsDNA, one strand shown
Sequence of HSF1 (Q00613 whole entry): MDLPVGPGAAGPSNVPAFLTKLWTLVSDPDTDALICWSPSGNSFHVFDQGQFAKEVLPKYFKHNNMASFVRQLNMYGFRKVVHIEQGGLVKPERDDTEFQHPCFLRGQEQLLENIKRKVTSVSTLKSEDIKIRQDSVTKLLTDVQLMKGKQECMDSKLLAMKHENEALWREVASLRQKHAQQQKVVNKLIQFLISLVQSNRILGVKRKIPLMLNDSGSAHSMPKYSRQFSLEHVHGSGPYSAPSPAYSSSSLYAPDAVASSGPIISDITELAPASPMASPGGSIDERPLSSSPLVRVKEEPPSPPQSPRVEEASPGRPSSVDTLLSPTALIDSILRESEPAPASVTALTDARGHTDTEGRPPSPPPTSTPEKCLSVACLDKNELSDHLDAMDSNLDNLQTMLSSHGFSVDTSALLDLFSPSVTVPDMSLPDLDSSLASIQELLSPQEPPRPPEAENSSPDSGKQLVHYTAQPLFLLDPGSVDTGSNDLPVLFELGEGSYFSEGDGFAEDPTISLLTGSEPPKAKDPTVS
How it was run: as §1

SPIC = biological target: T8, SPIC (Homo sapiens, UniProt Q8N5J4 1-248); conditions: protein: recombinant; tags: N-terminal GST; dsDNA, one strand shown
T8 sequence: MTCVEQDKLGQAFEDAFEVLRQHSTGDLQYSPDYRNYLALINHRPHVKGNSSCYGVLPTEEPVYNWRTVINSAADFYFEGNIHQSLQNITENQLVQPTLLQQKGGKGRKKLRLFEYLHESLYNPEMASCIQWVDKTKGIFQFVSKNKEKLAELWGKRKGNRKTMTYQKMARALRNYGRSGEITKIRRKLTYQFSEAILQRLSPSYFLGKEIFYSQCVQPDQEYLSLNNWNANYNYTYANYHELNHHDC
How it was run: as §1

ELF4 = ELF4 (Homo sapiens, UniProt Q99607 1-663); conditions: protein: recombinant; tags: N-terminal GST; dsDNA, one strand shown
Sequence of ELF4 (Q99607 whole entry): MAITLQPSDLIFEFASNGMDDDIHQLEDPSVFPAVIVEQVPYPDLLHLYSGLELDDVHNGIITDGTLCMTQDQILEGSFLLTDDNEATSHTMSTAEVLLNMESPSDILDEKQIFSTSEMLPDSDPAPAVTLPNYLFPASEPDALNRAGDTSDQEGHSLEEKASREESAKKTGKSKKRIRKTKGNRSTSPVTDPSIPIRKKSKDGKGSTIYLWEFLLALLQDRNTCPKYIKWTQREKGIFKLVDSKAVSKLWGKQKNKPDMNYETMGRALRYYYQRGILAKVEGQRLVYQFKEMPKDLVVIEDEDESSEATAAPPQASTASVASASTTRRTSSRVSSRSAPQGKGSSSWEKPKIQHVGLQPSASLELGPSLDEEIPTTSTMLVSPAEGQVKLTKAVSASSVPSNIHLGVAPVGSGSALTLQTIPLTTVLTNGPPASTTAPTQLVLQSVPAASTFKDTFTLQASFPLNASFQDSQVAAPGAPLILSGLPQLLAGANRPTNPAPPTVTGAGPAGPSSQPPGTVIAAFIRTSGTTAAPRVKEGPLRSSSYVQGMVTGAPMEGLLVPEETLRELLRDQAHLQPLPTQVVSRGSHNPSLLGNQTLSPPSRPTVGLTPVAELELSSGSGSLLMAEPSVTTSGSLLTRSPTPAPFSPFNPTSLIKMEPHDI
How it was run: as §1

ELK4 = biological target: T9, ELK4 (Homo sapiens, UniProt P28324-2 1-405); conditions: protein: recombinant; tags: N-terminal GST; dsDNA, one strand shown
T9 sequence: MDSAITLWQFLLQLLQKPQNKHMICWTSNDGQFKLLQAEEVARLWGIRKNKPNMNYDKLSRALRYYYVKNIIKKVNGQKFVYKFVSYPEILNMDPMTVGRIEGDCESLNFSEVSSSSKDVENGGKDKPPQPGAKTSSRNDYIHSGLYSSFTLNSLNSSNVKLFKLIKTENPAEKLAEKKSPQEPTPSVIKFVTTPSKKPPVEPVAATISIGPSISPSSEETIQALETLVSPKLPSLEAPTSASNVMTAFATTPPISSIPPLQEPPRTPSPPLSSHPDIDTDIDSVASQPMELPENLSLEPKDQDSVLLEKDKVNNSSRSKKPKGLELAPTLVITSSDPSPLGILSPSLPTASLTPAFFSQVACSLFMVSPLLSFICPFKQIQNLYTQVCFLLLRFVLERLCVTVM
How it was run: as §1

ETV2 = biological target: T10, ETV2 (Homo sapiens, UniProt O00321 1-342); conditions: protein: recombinant; tags: N-terminal GST; dsDNA, one strand shown
T10 sequence: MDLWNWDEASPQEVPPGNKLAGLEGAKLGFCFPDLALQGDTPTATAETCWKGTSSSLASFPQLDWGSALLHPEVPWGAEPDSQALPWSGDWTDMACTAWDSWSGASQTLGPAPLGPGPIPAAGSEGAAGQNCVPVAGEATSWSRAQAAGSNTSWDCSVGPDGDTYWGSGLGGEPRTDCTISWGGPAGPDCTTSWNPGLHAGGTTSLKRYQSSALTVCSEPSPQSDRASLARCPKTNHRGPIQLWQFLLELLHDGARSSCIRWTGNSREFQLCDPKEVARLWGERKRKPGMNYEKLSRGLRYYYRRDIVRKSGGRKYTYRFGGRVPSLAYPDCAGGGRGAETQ
How it was run: as §1

ELF3 = biological target: T11, ELF3 (Homo sapiens, UniProt P78545 1-371); conditions: protein: recombinant; tags: N-terminal GST; dsDNA, one strand shown
T11 sequence: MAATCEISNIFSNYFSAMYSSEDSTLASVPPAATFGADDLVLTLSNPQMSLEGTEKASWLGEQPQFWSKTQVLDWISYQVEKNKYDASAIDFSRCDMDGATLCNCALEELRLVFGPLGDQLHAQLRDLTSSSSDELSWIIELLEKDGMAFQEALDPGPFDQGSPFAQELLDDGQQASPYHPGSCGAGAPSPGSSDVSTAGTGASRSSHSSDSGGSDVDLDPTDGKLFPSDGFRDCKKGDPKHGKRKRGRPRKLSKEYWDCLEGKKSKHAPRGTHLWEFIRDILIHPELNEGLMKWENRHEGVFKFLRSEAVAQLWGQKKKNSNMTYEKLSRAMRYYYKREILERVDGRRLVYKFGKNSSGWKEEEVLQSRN
How it was run: as §1

CRX = CRX (Homo sapiens, UniProt O43186 1-299); conditions: protein: recombinant; tags: N-terminal GST; dsDNA, one strand shown
Sequence of CRX (O43186 whole entry): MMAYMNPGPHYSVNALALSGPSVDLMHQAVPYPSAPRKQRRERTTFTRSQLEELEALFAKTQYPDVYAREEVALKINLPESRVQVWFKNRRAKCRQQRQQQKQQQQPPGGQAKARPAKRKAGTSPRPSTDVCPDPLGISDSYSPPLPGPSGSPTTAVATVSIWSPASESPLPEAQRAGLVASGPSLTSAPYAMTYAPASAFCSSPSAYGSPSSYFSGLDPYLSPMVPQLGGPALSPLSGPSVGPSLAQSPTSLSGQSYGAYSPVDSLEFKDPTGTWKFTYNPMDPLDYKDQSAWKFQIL
How it was run: as §1

ETV1 = ETV1 (Homo sapiens, UniProt P50549 1-477); conditions: protein: recombinant; tags: N-terminal GST; dsDNA, one strand shown
Sequence of ETV1 (P50549 whole entry): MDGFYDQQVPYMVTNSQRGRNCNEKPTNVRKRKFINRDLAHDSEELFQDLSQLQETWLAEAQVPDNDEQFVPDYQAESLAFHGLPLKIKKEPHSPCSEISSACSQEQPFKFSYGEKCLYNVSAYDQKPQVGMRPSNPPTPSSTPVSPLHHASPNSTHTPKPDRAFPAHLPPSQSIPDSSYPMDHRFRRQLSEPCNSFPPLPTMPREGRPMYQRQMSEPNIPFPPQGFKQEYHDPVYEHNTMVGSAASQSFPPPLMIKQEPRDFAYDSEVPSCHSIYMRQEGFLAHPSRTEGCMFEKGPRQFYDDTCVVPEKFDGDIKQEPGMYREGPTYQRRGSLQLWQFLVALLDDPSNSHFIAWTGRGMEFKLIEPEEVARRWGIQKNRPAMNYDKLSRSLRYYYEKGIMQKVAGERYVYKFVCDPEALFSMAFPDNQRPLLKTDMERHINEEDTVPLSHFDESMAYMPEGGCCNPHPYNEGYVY
How it was run: as §1

For TTACCA, the binding signal (FLI1) was 1.12 fold enrichment (6-mer frequency, TF over GST control), the binding signal (ELK1) was 1.06 fold enrichment (6-mer frequency, TF over GST control) and the binding signal (GABPA) was 1.04 fold enrichment (6-mer frequency, TF over GST control). For the same sequence, the binding signal (ERG) was 1.11 fold enrichment (6-mer frequency, TF over GST control), the binding signal (ELF1) was 1.13 fold enrichment (6-mer frequency, TF over GST control) and the binding signal (EHF) was 1.03 fold enrichment (6-mer frequency, TF over GST control). For the same sequence, the binding signal (SPI1) was 1.11 fold enrichment (6-mer frequency, TF over GST control), the binding signal (SPIB) was 1.12 fold enrichment (6-mer frequency, TF over GST control) and the binding signal (ELK3) was 1.14 fold enrichment (6-mer frequency, TF over GST control). For the same sequence, the binding signal (FEV) was 1.09 fold enrichment (6-mer frequency, TF over GST control), the binding signal (ETV5) was 1.04 fold enrichment (6-mer frequency, TF over GST control) and the binding signal (HSF1) was 1.47 fold enrichment (6-mer frequency, TF over GST control). For the same sequence, the binding signal (SPIC) was 1.09 fold enrichment (6-mer frequency, TF over GST control), the binding signal (ELF4) was 1.04 fold enrichment (6-mer frequency, TF over GST control) and the binding signal (ELK4) was 1.04 fold enrichment (6-mer frequency, TF over GST control). The binding signal (ETV2) was 1.13 fold enrichment (6-mer frequency, TF over GST control), the binding signal (ELF3) was 1.1 fold enrichment (6-mer frequency, TF over GST control) and the binding signal (CRX) was 1.74 fold enrichment (6-mer frequency, TF over GST control). For the same sequence, the binding signal (ETV1) was 1.05 fold enrichment (6-mer frequency, TF over GST control).
